Hits are enriched below; roughly 2.8% of the tested compounds scored in any of these assays.
pCIP destab: lowers stability of the mouse p/CIP coactivator protein; Q05BA5; F442A p/CIP-EGFP cells, EGFP fluorescence, 16 h; decrease of EGFP signal, % at 10 µM; 290,000 tested, 0.01% active;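 active means EGFP signal decrease of at least 30% at 10 µM or well 3 SD below plate mean, unless failing retest; inactive means the rest, including hits failing retest or dose response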
Target sequence (Q05BA5 1-1403): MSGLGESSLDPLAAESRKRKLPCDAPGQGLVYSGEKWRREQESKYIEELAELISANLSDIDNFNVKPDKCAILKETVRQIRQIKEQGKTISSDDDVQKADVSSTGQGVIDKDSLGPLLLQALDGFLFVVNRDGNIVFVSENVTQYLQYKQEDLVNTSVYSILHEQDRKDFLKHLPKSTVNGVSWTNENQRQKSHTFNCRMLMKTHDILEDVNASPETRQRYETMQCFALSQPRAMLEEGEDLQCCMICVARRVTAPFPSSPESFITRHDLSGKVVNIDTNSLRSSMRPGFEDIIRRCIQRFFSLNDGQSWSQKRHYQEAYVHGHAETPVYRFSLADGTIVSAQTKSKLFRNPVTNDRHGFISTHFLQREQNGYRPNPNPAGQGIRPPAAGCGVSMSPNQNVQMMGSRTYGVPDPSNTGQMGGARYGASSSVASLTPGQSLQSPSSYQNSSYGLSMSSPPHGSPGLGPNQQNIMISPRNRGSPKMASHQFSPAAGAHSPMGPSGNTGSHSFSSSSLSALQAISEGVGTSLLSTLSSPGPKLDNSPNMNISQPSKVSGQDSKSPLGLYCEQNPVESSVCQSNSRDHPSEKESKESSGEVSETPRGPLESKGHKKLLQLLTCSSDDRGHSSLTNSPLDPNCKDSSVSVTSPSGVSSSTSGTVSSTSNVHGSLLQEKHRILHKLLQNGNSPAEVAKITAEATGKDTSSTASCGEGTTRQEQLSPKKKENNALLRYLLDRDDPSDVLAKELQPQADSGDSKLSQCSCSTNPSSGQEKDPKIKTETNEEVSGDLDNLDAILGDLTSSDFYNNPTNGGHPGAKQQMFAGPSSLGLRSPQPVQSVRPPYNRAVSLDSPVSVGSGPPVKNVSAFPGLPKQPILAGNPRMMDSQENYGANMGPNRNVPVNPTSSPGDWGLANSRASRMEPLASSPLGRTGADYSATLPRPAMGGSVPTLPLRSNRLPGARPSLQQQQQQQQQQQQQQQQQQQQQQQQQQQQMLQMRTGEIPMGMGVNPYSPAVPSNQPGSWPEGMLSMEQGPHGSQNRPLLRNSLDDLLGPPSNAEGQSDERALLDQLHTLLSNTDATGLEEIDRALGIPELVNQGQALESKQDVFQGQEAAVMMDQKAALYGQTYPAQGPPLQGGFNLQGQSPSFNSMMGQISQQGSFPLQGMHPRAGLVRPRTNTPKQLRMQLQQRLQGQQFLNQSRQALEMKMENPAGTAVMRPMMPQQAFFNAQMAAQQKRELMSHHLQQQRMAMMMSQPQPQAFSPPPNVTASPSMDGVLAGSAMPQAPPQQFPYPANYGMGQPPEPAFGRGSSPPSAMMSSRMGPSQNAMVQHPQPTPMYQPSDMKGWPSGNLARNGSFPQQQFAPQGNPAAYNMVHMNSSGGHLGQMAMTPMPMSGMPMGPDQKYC
Platelet DG rel: modulates dense granule release in human platelets. inhibition, %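 (compounds screened at 7.5 µM in platelet-rich plasma)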. 300,000 tested, 0.22% active. AID 1663. human platelet-rich plasma, SFLLRN dense granule ATP release, luminescence;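 active means mean replicate score, as percent of positive control, at or above 50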
AHR activator: human AHR activation; activation, % at 5 µM; AID 2796; AHR-responsive luciferase reporter cells, luminescence; P35869; 320,000 tested, 2.5% active; in the data active means activation above about 47%;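 further: 0% = vehicle wells and 100% = reference agonist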
PolyA inh: blocks polyadenylation in yeast reporter cells; activity score, % at 12 µM; AID 1875; 300,000 tested, 0.02% active; S. cerevisiae SKY197-pL101 polyadenylation reporter, beta-gal luminescence; efflux-impaired pdr1/pdr3 knockout yeast; score 100 = 6 SD above DMSO;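 active means lowest replicate activity score at least 50, where 100 means six control SD above control mean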;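 further: yeast exposed to compound for 9 h at 30 °C; higher score means more reporter readthrough which indicates perturbed polyadenylation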
HIF activator: HIF pathway transcriptional activation; U2OS HRE-luciferase reporter, luminescence; normalized: DMSO 0%, desferrioxamine 100%; AID 1910; 300,000 tested, 0.32% active; activation, % at 7.5 µM (by protocol);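 active means mean activation of at least 10% of the iron chelator positive control signal, with at least half of replicates also reaching 10%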
AHR act confirm: confirmation of human aryl hydrocarbon receptor activators | 2,300 tested, 87% active | human cells, AHR-responsive luciferase reporter, luminescence | activation, % at 9 µM | shares compounds with AHR activator; in the data active means activation above about 49%;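 further: HepG2 hepatoma cells carrying a DRE-driven firefly luciferase reporter; 0% = vehicle wells and 100% = reference agonist wells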
PXR act counter: PXR activation, counter-screen for AHR activators; shares compounds with AHR activator; cell-based PXR reporter, luciferase luminescence; activation, % at 11.6 µM; 2,300 tested, 88% active; AID 434939; in the data active means activation above about 11%;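 further: human hepatoma DPX-2 cells expressing full-length human PXR; 0% = DMSO and 100% = reference agonist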
Active calls of the source: *; . = not tested or not shown.

SMILES | pCIP destab | Platelet DG rel | AHR activator | PolyA inh | HIF activator | AHR act confirm | PXR act counter
CCCc1nn(C)c(C(=O)Nc2ccc(Cl)cc2)c1Cl | 3 | 11 | 88* | -23 | 1 | 126* | 24*
COC(=O)c1ccc(N=CC2=C(O)CC(c3ccccc3)CC2=O)cc1 (stereo unspecified) | -25 | -2 | -1 | 11 | 0 | . | .
O=C(NNC(=O)c1csc(-c2cnccc2C(F)(F)F)n1)c1ccc(C(F)(F)F)cc1 | -15 | -9 | 15 | -11 | 0 | . | .
CCC(=O)Nc1nc(-c2ccccc2)nc(SC)c1C(C)=O | 6 | -9 | 18 | -1 | 1 | . | .
Cc1cc(C)c(-c2cc(NC(=O)COC(=O)c3ccc(C#N)cc3)n(-c3ccccc3)n2)cc1C | 0 | -3 | 129* | -22 | 0 | 105* | 82*
Cc1cc(C)nc(N/N=C/c2cccc3ccccc23)n1 | 8 | -1 | 89* | -4 | 1 | 32 | 34*
Cc1occc1C(=O)NNC(=O)C1CCCCC1 | -12 | 8 | 1 | 0 | -1 | . | .
Cc1ccc(NC(=O)c2oc3ccccc3c2C)nc1 | 14 | -16 | 139* | 1 | 3 | 141* | 14*
Cc1cc2nn(-c3cccc4ccccc34)nc2cc1N | 11 | -5 | 82* | -7 | 0 | 110* | 21*
CC/C(=N\NC(=O)c1nnn(-c2nonc2N)c1-c1cccs1)c1ccccc1 | -8 | 10 | 2 | 0 | 0 | . | .
COc1cccc(-n2c(SCC(=O)NCCC3=CCCCC3)nc3n[nH]c(C)c3c2=N)c1 | 0 | 5 | 82* | 0 | 0 | 91* | 161*
CCN(CC)S(=O)(=O)c1ccc(OC)c(NC(=O)CC2CCCC2)c1 | -2 | -5 | 1 | 14 | 0 | . | .
Cc1cccc2nc(CSc3nc4ccc([N+](=O)[O-])cc4[nH]3)cn12 | 0 | 21 | 21 | 9 | 0 | . | .
O=C(NC1CCC(Oc2ccc(C(=O)O)cc2)CC1)NC12CC3CC(CC(C3)C1)C2 (stereo unspecified) | . | . | -1 | . | . | . | .
NC(=O)c1oc2ccccc2c1NC(=O)c1ccc(F)cc1 | 9 | -31 | 106* | 0 | 1 | 77* | .
COc1ccc(Nc2nc(-c3sc(NC(C)=O)nc3C)cs2)cc1 | 0 | -13 | 7 | 15 | 0 | . | .
CCn1c2ccccc2c2nnc(SCc3ccccc3)nc21 | -11 | -2 | 63* | 13 | 0 | . | .
CCOc1ccc(/C=N/n2cc(-c3ccccc3)[nH]c2=S)cc1 | -6 | -1 | 84* | -9 | 3 | 108* | .
COc1ccccc1C(=O)Nc1ccc2c(c1)CN(Cc1cnc(C)s1)CC2 | 2 | -8 | 113* | 7 | 1 | 56* | 13*
CC(C)CC(C(=O)NC(C)(C)C)N(CC1CCCO1)C(=O)c1snc(C(N)=O)c1N (stereo unspecified) | -3 | 2 | 2 | 7 | 0 | . | .
Cc1ccccc1NC(=O)c1ccc2c(c1)C(=O)N(CC(C)C)C2=O | -6 | -1 | 1 | 2 | -1 | . | .
Fc1ccccc1CSc1nc2ncc(Br)cc2[nH]1 | -2 | 6 | 104* | -13 | 2 | 71* | 100*
CC(C)c1ccc(/C=N/NC(=O)c2c(Cl)cnn2C)cc1 | -6 | 14 | 12 | -13 | 4 | . | .
COc1cccc(/C=N/Nc2cc(N3CCOCC3)ncn2)c1O | -6 | 3 | 48* | 9 | 0 | . | .
Cc1c(C(=O)Nc2ccc(N3CCOCC3)cc2)oc2ccccc12 | 14 | 1 | 85* | -11 | 1 | 131* | 19*
SMILES | pCIP destab | Platelet DG rel | AHR activator | PolyA inh | HIF activator | AHR act confirm | PXR act counter
Cc1cccc2cc3c(N)c(C(=O)N4CCOCC4)sc3nc12 | -10 | 4 | 81* | -5 | 3 | 78* | .
COc1ccc(/C=C2\SC(=N)N(c3nccs3)C2=O)cc1OC | -6 | -3 | 85* | 4 | 0 | 53* | 17*
CCc1cccc(OCC(=O)Nc2ccccc2N2CCCC2)c1 | . | -4 | 10 | -4 | 0 | . | .
Cn1c(=O)n(CC(N)=O)c2ccccc21 | -6 | -27 | 0 | -5 | 0 | . | .
COc1ccc(C)c2sc(NC(=O)C3=COCCO3)nc12 | 10 | -2 | 84* | 16 | 2 | 66* | 19*
C/C(=N\NC(=S)NC(C)C)c1ccc(-n2ccnc2)cc1 | 8 | 14 | 122* | 15 | 0 | 77* | 14*
Cc1ccc(NC(=O)c2sccc2SCc2cccc(C(F)(F)F)c2)cc1 | -5 | 3 | 4 | -5 | 0 | . | .
NC(=O)c1ccccc1NC(=O)Nc1cccc(Cl)c1 | 4 | 10 | 8 | 7 | 0 | . | .
COC(=O)c1ccccc1NC(=O)NCCc1ccccc1OC | -9 | 7 | 88* | -17 | 3 | 110* | 32*
O=C(N/N=C\c1ccncc1)c1ccc(Br)s1 | -15 | 9 | . | 0 | 0 | . | .
CCC(C)Sc1nc2c(cnn2-c2ccccc2)c(=O)[nH]1 (stereo unspecified) | -1 | 10 | 66* | 7 | 0 | . | .
O=[N+]([O-])c1cccc(C(=Nc2ccccc2Cl)NO)c1 | -10 | -1 | 85* | -9 | 0 | 73* | 50*
C=CCOc1ccc(/C=C2\SC(=S)N(NS(=O)(=O)c3ccc(C)cc3)C2=O)cc1 | -2 | 1 | 0 | -12 | -2 | . | .
Cc1ccc(C2=NCCn3c2c2ccccc2[n+]3[O-])cc1 | . | -5 | 20 | -7 | 1 | . | .
Cc1[nH]c2ccccc2c1/C=N/NC(=O)c1cc(C(C)C)[nH]n1 | 5 | 4 | 29 | 8 | 0 | . | .
S=c1nc2ccccc2c2nc(-c3ccccc3Cl)[nH]n12 | 6 | -9 | 134* | -5 | -25 | 129* | 28*
Cc1cc(C(=O)Nn2cnc3ccccc3c2=O)ccc1[N+](=O)[O-] | 18 | 0 | -1 | -3 | 0 | . | .
COc1ccc(N=Nc2ccc(O)c3ncccc23)cc1 | 2 | 1 | 48* | 29 | 92* | . | .
C=CCNCC(O)COc1ccc(C(C)=O)cc1OC (stereo unspecified) | 2 | 4 | 0 | -7 | 0 | . | .
Cc1ccccc1SCC(=O)OCC(=O)NCc1ccccc1 | . | . | -1 | . | . | . | .
CCOc1ccc(NC(=O)c2cc(Cl)nc3ccccc23)cc1 | 15 | -12 | 95* | 10 | 0 | 91* | 11*
Nc1nonc1C(=O)NCCNC(=O)c1cccc(Cl)c1 | 17 | 12 | 3 | 2 | 0 | . | .
CCOc1cccc(C(=O)Nc2ccc3[nH]ncc3c2)c1 | -2 | 13 | 93* | -22 | 6 | 41 | 23*
O=C1c2ccccc2C(=O)N1CCOc1ccccc1 | . | 0 | 97* | -21 | 2 | 167* | 21*
COc1ccc(OC)c(/C=C/C(=O)N(C)CC(=O)Nc2ccc(N3CCOCC3)cc2)c1 | . | . | 4 | . | . | . | .
